Measurements from PMC5540273 (PLoS ONE, 2017).

tested on: T1, p38-gamma; conditions: concentration: 1 μM, replicates: in singlicate; n = 1
T1 construct: gene MAPK12
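Further: KINOMEscan kinase panel screen.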

Structure (SMILES)	%Inh [%]
CN1CCN(CCCNc2nccc(-c3c(-c4ccc(F)cc4)nn4cc(C(F)(F)F)ccc34)n2)CC1 [GW621581]	18
Nc1n[nH]c2cnc(-c3ccccc3)cc12 [SB-642124]	0
Cc1occc1-c1ncc(OC[C@@H](N)Cc2c[nH]c3ccccc23)cc1-c1ccc2[nH]nc(C)c2c1.O=C(O)C(F)(F)F [GSK682037]	72
Cl.NC(=O)c1cccc(Nc2nccc(Nc3ccc(Oc4c(Cl)cccc4Cl)c(Cl)c3)n2)c1 [GW659009]	0
CCCCc1nn2ncccc2c1-c1ccnc(Nc2ccc(N3CCN(C)CC3)cc2)n1 [GW684941]	0
CCc1ccc(-c2ccc3c(c2)-c2c(cnn2C)S(=O)(=O)N3C)cc1	14
c1ccc(-c2n[nH]cc2Nc2ccnc3ccccc23)nc1 [GW694077]	0
c1ccc(Oc2ccc(Nc3ccnc4cc(-c5ccc(CNCCN6CCOCC6)o5)ccc34)cc2)nc1 [GW567145]	0
Cn1cc(-c2[nH]c3cc(NC(=O)[C@H](N)C4CCCCC4)cc4c3c2C=NNC4=O)cn1	7
FC(F)(F)c1ccc(/C=C/c2cncnc2Nc2ccc3[nH]c(Cc4ccccc4)nc3c2)cc1 [GW709199]	35
COc1cc2c(cc1OCCN1CCNCC1)ncc1c3ccc(C#N)cc3[nH]c21	30
CC(=O)N1CCN(c2ccc(Nc3nccc(-c4sc(C(C)C)nc4-c4cccc(NS(=O)(=O)c5cccc(Cl)c5)c4)n3)cn2)CC1 [GSK1660437]	11
Cc1ccc(F)c(C(=O)Nc2cccc(-c3nn4ccccc4c3-c3ccnc(Nc4cccc(F)c4)n3)c2)c1F [GSK361061]	12
Cc1cccc(NC(=O)Nc2ccc(Oc3ncnc4ccn(C)c34)cc2)c1	0
COc1cc(Nc2nccc(N3CCC(NC(=O)Nc4cccc(C(C)=O)c4)C3)n2)cc(OC)c1OC (stereo not drawn) [GSK1379753]	0
C[C@@H](Oc1cc(-n2cnc3cc(-c4ccnc(NCCS(C)(=O)=O)c4)ccc32)sc1C(N)=O)c1ccccc1Cl [GSK907232]	0
COC(=O)Nc1nc2cc(Oc3ccc(NC(=O)Nc4cc(C(F)(F)F)ccc4F)cn3)ccc2[nH]1.Cl.Cl [GW681170]	42
Nc1ncnc2c1nc(-c1ccccc1)n2-c1ccccc1 [SKF-97293]	26
NCCCC(NC(=O)c1cc(Br)c(-c2ccnc3[nH]ccc23)s1)c1ccccc1.O=C(O)C(F)(F)F.O=C(O)C(F)(F)F (stereo not drawn) [GSK1287544]	10
CSc1cccc2c(-c3ccncn3)c(-c3ccc(F)cc3)nn12 [GW514786]	2
CC(C)c1nc(-c2cccc(NS(=O)(=O)c3c(F)cccc3F)c2F)c(-c2ccnc(Nc3ccc(N4CCOCC4)nc3)n2)s1 [GSK2008607]	0
Cc1cccc(Nc2nc(N[C@H]3CCNC3)ncc2C(N)=O)c1.Cl [GSK2197149]	0
Nc1ncc(-c2ccc3nccc(-c4ccncc4)c3c2)cc1S(=O)(=O)N1CCOCC1 [GSK1627798]	0
COc1ccc(CNC(=O)NC2CCN(c3ccnc(Nc4ccc(F)cc4)n3)CC2)cc1 [GSK1379788]	0
O=C(Nc1n[nH]c2nc(-c3ccc(O)cc3)ccc12)C1CC1 [SB-710363]	20
CC(C)(C)c1ccc2nccc(Nc3cccc(O)c3)c2c1 [GW856795]	18
COc1cc(Nc2nccc(-c3c(-c4cccc(NC(=O)c5c(F)cccc5F)c4)nn4ccccc34)n2)cc(OC)c1OC [GSK323521]	42
O=c1[nH]cc(-c2ccc(N3CCOCC3)cc2)c2sc(-c3cn[nH]c3)cc12 [GSK2276055]	36
COc1cccc(-c2ccc3c(NC(=O)C4CC4)n[nH]c3n2)c1 [SB-710903]	0
Nc1ncc(-c2cccnc2)c2scc(-c3ccc4c(c3)CCN4C(=O)Cc3ccccc3)c12 [GSK683281]	0
